# Screening results from PubChem BioAssay.
# This is a sample that favours compounds with a hit; in the whole collection about 7.2% have one here.
# Lassa entry inh – qHTS for Inhibitors of binding or entry into cells for Lassa Virus. Lassa virus pseudotype entry inhibition, cell reporter. Potency, µM (top dose mostly 37.9 µM), inactives show at the highest dose activity change, negative = inhibition, most hits filed as inhibitors. hit rate 1.2% among 300,000; calls by dose curve; tested in HEK293 cells; also: nearly all actives have a fitted effect of over 50% in size
# FMDV antiviral – High Throughput Screening for Foot and Mouth Disease Virus Antivirals | AID 1159524, 2015 | Potency, µM (highest dose often 57.9 µM), without a hit: at the top dose activity change, negative = inhibition, hits mostly inhibitors | hit rate 1.2% among 410,000 | FMDV antiviral cell-based qHTS; calls by dose curve; tested in HEK293T cells; also: read-out not given here; nearly all actives have a fitted effect of over 45% in size
# RE007 growth inh – qHTS Assay for Inhibitors of the HIV-1 protein Vpr. S. pombe RE007 Vpr strain, BacTiter-Glo ATP luminescence, 24 h. Potency, µM (titrated, usually from 92.2 µM), for the others: at the highest dose activity change, negative = less growth, most hits filed as inhibitors. hit rate 0.21% among 360,000; active = well fitted falling curve with a large enough effect; inconclusive = small, poorly fitted or top-dose-only effect; inactive = no such curve, though single readings can be large or run the other way; also: nearly all actives have a fitted effect of over 50% in size
#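 Fission yeast RE007 carrying one integrated HIV-1 vpr copy, seeded at OD 0.01 in PMG+AL medium with 23 nL pinned compound. Grown 24 h at 30 degrees; viability read by BacTiter-Glo luminescence after 5 min.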
# MARV entry inh – qHTS for inhibitors of binding or entry into cells for Marburg Virus | hit rate 1.8% among 300,000 | Marburg virus pseudotyped entry inhibition, cell reporter | Potency, µM (series often up to 37.8 µM), for inactives: top-dose activity change, negative = inhibition, actives largely listed as inhibitors; calls by dose curve; tested in HEK293 cells
# HCV inh – qHTS Assay for Inhibitors of Hepatitis C Virus (HCV). Huh7.5.1 HCVcc-Cre infection, luciferase reporter, 44 h. Potency, µM (series often up to 41.8 µM), without a hit: top-dose activity change, negative = inhibition, actives largely listed as inhibitors. hit rate 3.4% among 340,000
#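 Compounds are dispensed onto cells plated 4 h earlier at 1,000 per well, with HCVcc-Cre virus (about 0.5 moi) added next. Following 44 h of culture, luminescent signal is measured for 15 sec after 15 min with substrate at room temperature.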
# Sm TGR block – qHTS Assay for the Inhibitors of Schistosoma Mansoni Peroxiredoxins. Schistosoma mansoni thioredoxin glutathione reductase (TGR), Q962Y6. purified TGR, DTNB reduction, TNB absorbance 405 nm. Potency, µM (series often up to 114 µM), without a hit: at the highest dose activity change, negative = inhibition, usual class: inhibitors. hit rate 3% among 360,000. AID 485364, 2010; also: nearly all actives have a fitted effect of over 60% in size
#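 Kinetic colorimetric format: TGR-catalysed, NADPH-driven DTNB reduction monitored via TNB absorbance. Enzyme dispensed at 20 nM; compound exposure 15 min at room temperature before reaction start.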
# An asterisk follows results filed as active; ? = inconclusive; / = not tested or not shown; [ ] = remark or other dose. Unless noted, calls follow the shape of the dose curve; as a rule, active = well fitted curve in the direction sought with a large enough effect; inconclusive = small, poorly fitted or top-dose-only effect, or another doubt; inactive = no such curve, though single readings can be large; an effect the other way counts as inactive or inconclusive. % is scaled to controls: 0 for no effect and ±100 for the full control effect; potency is read from the fitted curve at half-maximal effect.
SMILES,Lassa entry inh,FMDV antiviral,RE007 growth inh,MARV entry inh,HCV inh,Sm TGR block
Cc1ccc(CNc2nc3ccc(Cl)cc3n3cnnc23)cc1,17.5%[46.1 µM],-8.7%,/,18.2%[46.1 µM],/,-1.7%
CC(=O)NN1C(=O)/C(=C/c2ccc(Br)o2)SC1=S,-0.4%,?,0.3%,-9.5%,-0.2%,25.1µM*
CN(C)N1C(=O)CC(N2CCCC2)C1=O (stereo unspecified),-2.4%,-5.4%,?,?,6.3%,22.4µM*
Cc1ccc(C2/C(=C(/O)c3ccc(Br)cc3)C(=O)C(=O)N2Cc2ccco2)o1 (stereo unspecified),16.3%,21.3%,-14.9%,10.2%,26.0%,7.94µM*
CCC(=O)Nc1ccccc1-c1nc2ccccc2n(CC(=O)Nc2ccccc2OC)c1=O,-5.1%[46.1 µM],-26.5%,/,2.8%[46.1 µM],/,0.1%
C=CCOC(=O)C1=C(C)Nc2ncnn2C1c1cc(Br)ccc1F (stereo unspecified),-26.3%,12.6µM*,2.3%,?,-24.8%,2.7%
O=C(CNC(=O)c1ccc(F)cc1)OCc1cc(=O)n2nc(C3CCCCC3)sc2n1,7.8%[46.1 µM],-2.7%,/,/,/,9.9%
Cc1ccc(NC2=C(C(=O)c3ccccc3)N(C)S(=O)(=O)c3ccccc32)cc1,-28.7%,-1.7%,-27.1%,?,11.2µM*,-19.5%
N=c1n(CCO)c2ccccc2n1Cc1ccccc1Cl,?,-5.4%,2.7%,?,22.4µM*,8.7%
CN(C)CCCNC(=O)C[C@H]1C[C@H](C(=O)N2CCOCC2)[C@@]2(CCC3CCCC3)c3[nH]c4cc(CCC(=O)N(C)C)ccc4c3CCN2C1=O,/,-5.1%,3.1%,/,29.1%,/
Cc1cc2nc(N(Cc3cccnc3)C(=O)c3ccc(Cl)s3)sc2cc1C,6.0%[46.1 µM],0.6%,/,/,/,38.7%
CC(=O)NCCNc1ccnc(-c2ccccc2C)n1,/,-3.3%,/,/,/,/
O=C(c1ccc(NS(=O)(=O)c2cccs2)cc1)N1CCCCC1,-2.2%,-3.3%,8.2%,-2.0%,2.82µM*,0.5%
COc1ccc(C(=O)Nc2sc3c(c2C(=O)O)CC(C)(C)OC3)cc1,?,-17.1%,-2.1%,4.47µM*,-14.5%,-6.1%
CCOC(=O)N1CCC(Nc2c(-c3ccccc3)c(=O)c2=O)CC1,-5.2%,-12.5%,-13.6%,-2.6%,-6.4%,44.7µM*
C[C@@H]1CN([C@@H](C)CO)C(=O)CCCn2nncc2CO[C@H]1CN(C)C(=O)OCc1ccccc1,/,0.0%,-1.7%,/,/,/
CCC(=O)C[C@@H](NC(=O)OC)c1ccc(F)cc1,/,/,/,6.0%[14.2 µM],/,/
COc1ccc2oc3cc(Cl)ccc3c(=O)c2c1,/,61.0%,0.6%,/,/,/
COc1ccc(C(=O)NCCn2cc(SCc3c(F)cccc3Cl)c3ccccc32)cc1,-27.2%[46.1 µM],?,/,-21.7%[46.1 µM],/,1.0%
CCn1c2ccccc2c2c3ncc4cccn4c3ccc21,1.7%[46.1 µM],-2.7%,-23.4%,13.2%[46.1 µM],11.2µM*,28.2µM*
Cc1cccc(OCCNc2cc(N3CCOCC3)ccc2[N+](=O)[O-])c1,16.0%,29.7%,15.0%,?,10µM*,-8.9%
Cc1ccc(NNC(=O)c2cc(C(C)(C)C)nn2Cc2ccccc2)cc1,?,-9.1%,4.5%,-7.4%,?,44.7µM*
CCN(CC)CCCNC(=O)c1[nH]c2ccccc2c1Sc1ccc(Cl)cc1,?,-23.4%,1.4%,?,?,5.01µM*
COC(=O)c1c(C)oc(C)c1S(=O)(=O)N1CCCC1,/,-19.4%,1.2%,/,18.5%,50.1µM*
CCCOc1ccc(CSCCNC(=S)Nc2ccccc2)cc1,?,0.0%,-14.8%,?,?,-6.3%
SMILES,Lassa entry inh,FMDV antiviral,RE007 growth inh,MARV entry inh,HCV inh,Sm TGR block
Cc1sc2ncnc(N3CCC(C(=O)Nc4nc(-c5cccs5)cs4)CC3)c2c1C,3.7%,-18.0%,5.0%,2.24µM*,?,-21.4%
CN(C)S(=O)(=O)c1cccc(NC(=O)C2CCCN(C(=O)c3ccc(Cl)cc3)C2)c1 (stereo unspecified),/,?,12.9%,/,/,/
CN(C(=O)c1cnc(N2CCN(c3ncccn3)CC2)c2ccccc12)c1ccc(Cl)cc1,?,20µM*,1.4%,?,?,2.4%
COc1ccc(/C=N/NC(=O)c2ccn[nH]2)cc1COc1ccc([N+](=O)[O-])c(C)c1,?,-24.5%,6.7%,-16.4%,-10.1%,6.2%
O=C(O)c1cccc(NC(=S)NC(=O)c2ccncc2)c1,?,-11.5%,-10.4%,-24.3%[46.1 µM],6.6%,31.6µM*
COc1ccccc1NC(=O)CSc1nnc(COc2ccc(Cl)cc2)n1Cc1ccco1,-9.4%,-16.9%,18.1%,-15.7%,11.2µM*,?
C/C(=N\NC(=O)c1c[nH]c2ccccc12)c1ccco1,?,/,-3.4%,27.1%,-5.2%,1.9%
N#Cc1cc(Sc2ccccn2)c(Sc2ccccn2)cc1C#N,-14.0%,11.5%,-2.0%,-9.4%,-17.2%,0.0%
O=C(CN1C(=O)CCc2cc(S(=O)(=O)N3CCOCC3)ccc21)NCc1ccc(Cl)cc1,16.4%[46.1 µM],-13.6%,/,/,/,-2.1%
COc1cccc(/C=C2\Oc3ccc(O)cc3C2=O)c1O,?,11.2µM*,-13.2%,?,-5.4%,-17.4%
COc1cc(C(=O)Nc2nc(-c3cc(C)ccc3C)c(C)s2)ccc1OCC(=O)Nc1ccc(F)cc1,-25.1%,?,/,4.1%,?,-2.0%
COc1cccc(S(=O)(=O)NCc2ccc(C(=O)N3CCN(c4ccccc4)CC3)cc2)c1,/,?,-1.8%,/,?,5.4%
Cc1ccc(C(C)(C)C)cc1S(=O)(=O)N1CC(=O)Nc2ccccc21,?,-4.7%,6.5%,10µM*,?,2.2%
CC1(C)CC(=O)C(C(C2=C(O)CC(C)(C)CC2=O)c2ccco2)C(=O)C1 (stereo unspecified),6.4%,?,13.0%,?,18.1%,?
O=C(CCCn1c(=O)c2cccn2c2cccnc21)NCc1ccccc1Br,17.2%[46.1 µM],-19.0%,/,/,/,-7.5%
Cc1sc2ncnc(N3CCC(C(=O)Nc4cc(C(F)(F)F)ccc4OCC(F)(F)F)CC3)c2c1C,/,?,-5.3%,/,7.94µM*,/
CCC(C(=O)NC1CCCCC1)n1nc(C)c2sc3ccccc3c2c1=O (stereo unspecified),17.8%[46.1 µM],-13.1%,/,3.7%[46.1 µM],/,7.6%
CCOC(=O)c1noc2ncn(CC(=O)Nc3cccc(Cl)c3)c(=O)c12,-0.9%[46.1 µM],-18.7%,/,/,/,-1.6%
